According to PubChem BioAssay:
Activity calls are given as the source filed them.

Key:
Albumin (Bos taurus) = Albumin (Bos taurus) (UniProt P02769); assay: bovine serum albumin binders on microarray, profiling panel, artefact control for SMM control protein annotation, biochemical, small-molecule microarray, Alexa647 label, 635/667 nm fluorescence (AID 1118); details: BSA-A647 binding, fluorescence 635 nm, higher = more signal;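 further: score merges 667 nm emission intensity and signal-to-noise per printed compound spot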
Albumin (Bos taurus), sequence (P02769 whole entry, looked up): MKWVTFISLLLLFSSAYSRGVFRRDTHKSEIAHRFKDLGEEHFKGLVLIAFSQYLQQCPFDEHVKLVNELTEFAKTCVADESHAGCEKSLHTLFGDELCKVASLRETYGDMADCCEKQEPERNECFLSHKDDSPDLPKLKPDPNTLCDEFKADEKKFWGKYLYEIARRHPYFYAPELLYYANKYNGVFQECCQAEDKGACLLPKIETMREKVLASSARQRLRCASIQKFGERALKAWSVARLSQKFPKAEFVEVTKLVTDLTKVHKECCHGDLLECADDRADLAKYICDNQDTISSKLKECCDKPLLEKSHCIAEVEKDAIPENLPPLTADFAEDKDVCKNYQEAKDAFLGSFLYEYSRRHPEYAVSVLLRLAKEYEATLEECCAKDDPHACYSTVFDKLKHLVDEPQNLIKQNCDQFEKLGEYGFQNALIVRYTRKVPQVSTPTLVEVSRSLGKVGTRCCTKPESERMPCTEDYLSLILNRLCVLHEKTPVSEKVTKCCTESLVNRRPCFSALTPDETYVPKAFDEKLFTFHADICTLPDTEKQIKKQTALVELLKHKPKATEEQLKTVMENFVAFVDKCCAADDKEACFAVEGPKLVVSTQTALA

[1] = small-molecule microarray binders of probe aXIP, primary screen, biochemical, NeuroSMM set, 635/667 nm fluorescence (AID 1119); details: higher = more signal, called active from +8 up or from −8 down;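 further: probe is the protein aXip251-270 applied at 1 µg/mL to compound-printed slides; binding of probe to printed compounds measured as 667 nm fluorescence plus signal to noise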
[2] = small-molecule binders of probe aNOTCH3, primary screen, biochemical, small-molecule microarray, 635/667 nm fluorescence (AID 1120); details: higher = more signal;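 further: probe is a biotin-tagged antibody raised against NOTCH3 rather than NOTCH3 protein; score merges spot fluorescence near 667 nm with spot signal to noise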
[3] = small-molecule binders of probe aNOTCH2, primary screen, biochemical, small-molecule microarray, 635/667 nm fluorescence (AID 1121); details: higher = more signal;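 further: score merges feature fluorescence read at 667 nm with its signal to noise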
[4] = biological target: Carbonic anhydrase 2 (Homo sapiens) (UniProt P00918); assay: CAII small-molecule binders, profiling panel, biochemical, small-molecule microarray, Alexa647-labelled CAII (AID 1122); details: CAII-A647 binding fluorescence, higher = more signal
[5] = COS7 lysate on small-molecule microarray, probe aHis, 635 nm (AID 1123); details: COS7 cell lysate, fluorescence, higher = more signal;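 further: z-score combines 667nm fluorescence intensity with signal-to-noise per printed compound spot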
[6] = compound binding in COS7 lysate, probe aLAP1, primary screen, cell lysate, small-molecule microarray (AID 1124); details: probe aLAP1, fluorescence, higher = more signal;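 further: lysate comes from COS7 cells expressing LAP1 and is applied at 0.3 µg/mL; score merges spot fluorescence near 667 nm with signal-to-noise over triplicate slides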
Sam68 (KHDRBS1) = assay: Sam68 small-molecule binders, primary screen, biochemical, small-molecule microarray, 635 nm fluorescence (AID 1125); details: small-molecule microarray binding, higher = more signal;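 further: score merges 667 nm channel intensity with signal to noise over triplicate slides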
[7] = test system: Chordin-like protein 2 (CHRDL2); assay: CHRDL2 small-molecule binders, primary screen, biochemical, small-molecule microarray, 635 nm fluorescence (AID 1126); details: small-molecule microarray binding, fluorescence 635 nm; higher = more signal;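 further: printed compound slides probed with Chrdl2 protein at 4 µg/mL for 1 h at 4 C; score merges 667 nm emission intensity with signal to noise over three replicate slides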
[8] = biological target: Concanavalin-A (Canavalia ensiformis) (UniProt P02866); assay: ConA small-molecule binders, primary screen, artefact control for SMM control protein annotation, biochemical, small-molecule microarray, Alexa647 label, 635 nm (AID 1127); details: ConA-A647 binding fluorescence, higher = more signal;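 further: z combines 667 nm emission intensity with signal-to-noise across three replicate slides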
Concanavalin-A (Canavalia ensiformis), sequence (P02866 whole entry, looked up): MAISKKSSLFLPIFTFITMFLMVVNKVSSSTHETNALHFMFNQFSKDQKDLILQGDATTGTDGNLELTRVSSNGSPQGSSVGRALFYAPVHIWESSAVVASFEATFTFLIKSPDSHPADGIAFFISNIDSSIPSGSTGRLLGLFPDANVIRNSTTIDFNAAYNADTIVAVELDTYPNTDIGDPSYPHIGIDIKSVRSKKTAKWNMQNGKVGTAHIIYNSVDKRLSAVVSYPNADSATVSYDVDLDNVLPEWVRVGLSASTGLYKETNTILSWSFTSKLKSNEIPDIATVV

Structure (SMILES) | composite z-score (Albumin (Bos taurus)) | composite Z-score [1] | composite z-score [2] | composite z-score [3] | composite z-score [4] | composite z-score [5] | composite z-score [6] | composite z-score (Sam68 (KHDRBS1)) | composite z-score [7] | composite z-score [8]
C=CCC(OC(C)=O)[C@@H]1[C@@H](N(Cc2ccc(-c3ccccc3)cc2)C(=O)Cc2ccc(OC)cc2)c2cc(OCCCO)ccc2N1C(=O)Cc1ccc2ccccc2c1 (stereo not given in full) | 0.0549 | 0.142 (inactive) | -0.0841 | -0.112 | 0.064 | 0.49 | -0.149 | -0.493 | -0.0169 | -1.7
O=C(NCCN1CCOCC1)[C@@H]1c2ccccc2C(=O)N(C2CCCCC2)[C@H]1c1ccc(CO)cc1 | 0.349 | -0.118 (inactive) | -0.154 | -0.147 | 0.625 | 1.29 | -0.0871 | 0.68 | -1.08 | 0.31
CCCC[C@@H]1C[C@H]1[C@@H](NC(=O)c1ccccc1)c1ccc(C(=O)OC)cc1 | -0.108 | 0.953 (inactive) | -0.048 | 0.0203 | 0.287 | 0.157 | -0.156 | -0.316 | -1.26 | -0.364
C=CCC(OC(C)=O)[C@@H]1[C@@H](N(Cc2ccc(-c3ccccc3)cc2)C(=O)c2cccc3ccccc23)c2cc(OCCCO)ccc2N1C(=O)c1ccc(-c2ccccc2)cc1 (stereo not given in full) | -0.0695 | 0.45 (inactive) | 0.0897 | -0.0783 | 0.175 | 1.17 | 0.674 | 0.316 | 0.111 | -0.249
COC(=O)[C@@]1(Cc2ccc(F)cc2)[C@H]2c3cc(C(=O)N4CCCC4)n(CCCNc4ncc(C(F)(F)F)cc4Cl)c3C[C@H]2CN1C(=O)c1ccccc1 | 0.357 | -0.585 (inactive) | 0.69 | 0.362 | 0.728 | 2.01 | -0.252 | 0.541 | 0.197 | 0.625
COC(=O)C(CC#Cc1ccc2c(c1)[C@]1(C(=O)N2)[C@H](c2ccc(OCCO)cc2)N2[C@H](c3ccccc3)[C@H](c3ccccc3)OC(=O)[C@H]2[C@@H]1C(=O)N1CCc2cc(OC)c(OC)cc2C1)C(=O)OC | 0.863 | -0.527 (inactive) | 0.407 | -0.0326 | 0.542 | 2.04 | 0.397 | 1.31 | 0.547 | 1.15
O=C1OCCC/C=C\[C@H]2OC34C=CCN(Cc5ccccc5)C(=O)[C@H]3N(CCCO)C(=O)[C@@H]4C12 (stereo not given in full) | -0.937 | 0.581 (inactive) | -0.327 | -0.104 | 0.948 | -0.861 | 1.59 | -0.374 | -1.79 | -1.53
Cc1ccc([C@@H]2C[C@@H](Sc3ccccc3)[C@H](C(=O)O)CN2S(=O)(=O)c2ccc(C)cc2)cc1 | 0.26 | -0.571 (inactive) | 0.171 | 0.0019 | 0.726 | 2.89 | 0.986 | 1.29 | -0.144 | 1.03
O=C1O[C@@H](c2ccccc2)[C@@H](c2ccccc2)N2[C@@H](c3ccccc3OCCO)[C@]3(C(=O)Nc4ccc(C#CC5=CCCCC5)cc43)[C@@H](C(=O)N3CCCCCCC3)[C@H]12 | 0.407 | 7.47 (inactive) | 2.16 | 1.08 | 1.04 | 4.3 | 1.29 | 1.31 | 1.68 | 1.09
O=C1C2C=CC(C(O)CCc3ccccc3)N(Nc3ccccc3F)C2C(=O)N1c1ccccc1 (stereo not given) | 0.955 | -0.585 (inactive) | 0.331 | -0.0677 | 0.755 | 2.69 | 0.185 | 1.22 | -0.47 | 0.893
C=C(COC)/C(=C/C[C@H](OC(C)=O)c1ccc(CO)o1)c1cc(C(=O)OC)ccc1OC | 0.424 | 0.482 (inactive) | -0.103 | -0.155 | 0.654 | 0.107 | 0.022 | 0.322 | 0.0151 | -0.714
O=C1NC(=O)C2C1C=CC(C(O)c1cccs1)N2Nc1ccc(Cl)cc1Cl (stereo not given) | 0.165 | -0.196 (inactive) | 0.267 | 0.181 | 0.723 | 1.03 | 0.293 | -0.374 | -0.352 | -0.376
CNS(=O)(=O)c1ccc(C)cc1 | -0.189 | 0.348 (inactive) | -0.185 | -0.0761 | -0.0894 | 0.284 | 0.291 | 0.667 | 1.07 | 0.613
CC(C)N1C(=O)[C@@]2(Cc3ccccc31)c1ccccc1C(=O)N(Cc1ccccc1Cl)[C@H]2c1ccc(CO)cc1 | -0.594 | 0.203 (inactive) | -0.321 | -0.152 | -0.154 | -0.472 | -0.289 | -0.162 | -0.465 | 0.0302
[N-]=[N+]=Nc1ccccc1[C@@H]1OC(c2ccc(OCCCO)cc2)=N[C@]1(CCS(=O)(=O)c1ccccc1)C(N)=O | 0.935 | 0.185 (inactive) | 0.308 | 0.125 | 0.438 | 2.02 | 1.66 | 1.29 | -0.227 | 1.16
CN(C)CCCCCCNC(=O)[C@@H]1C[C@@H]2C(=O)N[C@@H](Cc3ccccc3)C(=O)N2[C@@H]1c1ccc(O)cc1 | -0.0568 | 0.675 (inactive) | 0.299 | -0.0276 | 0.425 | 1.58 | -0.453 | 1.31 | 1.41 | 1.21
CC1(C)C2C=C(C(O)C3C=CC4C(=O)NC(=O)C4N3Nc3ccc(Cl)cc3Cl)C[C@@H]1C2 (stereo not given in full) | 0.818 | 0.392 (inactive) | 0.323 | 0.155 | 0.423 | 1.24 | 0.906 | 0.337 | 0.061 | 0.899
COC(=O)[C@@]1(Cc2ccc(OC)cc2)[C@H]2c3cc(C(=O)N(C)C)n(C)c3C[C@H]2CN1C(=O)c1ccccc1 | 1.03 | 0.0517 (inactive) | 0.839 | 0.284 | 0.76 | 3.16 | 0.0675 | 1.31 | -0.1 | 1.15
O=C1C[C@@](C(=O)NCCN2CCOCC2)(c2ccc([N+](=O)[O-])cc2)[C@@H](c2ccc(CO)cc2)N1CC12CC3CC(CC(C3)C1)C2 | 0.0577 | 0.0308 (inactive) | 0.0208 | -0.084 | 0.548 | 2.53 | 0.0978 | 1.29 | 0.901 | 0.926
C=CCNC(=O)[C@@H]1[C@H]2C(=O)O[C@H](c3ccccc3)[C@H](c3ccccc3)N2[C@H](c2ccc(O)cc2)[C@@]12C(=O)N(C(=O)OCCOC)c1ccc(C#CCNC(N)=O)cc12 | 0.803 | 0.797 (inactive) | -0.0247 | -0.0393 | 0.552 | 0.737 | 0.731 | 1.16 | 0.155 | 1.1
COC(=O)[C@@]1(Cc2ccccc2)[C@H]2c3cc(C(=O)N(C)C)n(Cc4ccsc4Br)c3C[C@H]2CN1C(=O)c1ccccc1 | 0.928 | -0.502 (inactive) | 0.501 | -0.0597 | 0.586 | 2.66 | -0.0415 | 1.21 | -1.03 | 0.883
COCCOC(=O)N1C(=O)[C@@]2(c3ccccc31)[C@H](c1ccccc1OCCO)N1[C@H](c3ccccc3)[C@H](c3ccccc3)OC(=O)[C@H]1[C@@H]2C(=O)N1CCN(c2ncccn2)CC1 | 0.493 | 1.6 (inactive) | -0.0345 | -0.0756 | 0.521 | 1.59 | 0.218 | 1.29 | 0.0792 | 1.11
COc1ccc(CCNC(=O)[C@@]2(C)c3ccccc3C(=O)N(C(C)C)[C@H]2c2ccc(CO)cc2)cc1 | 0.252 | 0.768 (inactive) | -0.0074 | -0.151 | 0.578 | 0.216 | 0.591 | -0.38 | 0.397 | 0.613
COc1ccc(/C=C/C=O)cc1 | -0.85 | -0.174 (inactive) | -0.0032 | -0.0468 | -0.206 | -0.513 | 0.0998 | -0.235 | 0.309 | -0.415
O=C1C[C@@](C(=O)NCCN2CCOCC2)(c2ccc([N+](=O)[O-])cc2)[C@@H](c2ccc(CO)cc2I)N1CC12CC3CC(CC(C3)C1)C2 | -0.091 | 0.0692 (inactive) | 0.0842 | -0.037 | 0.584 | 1.77 | 0.811 | 1.33 | 0.392 | 0.987
CC(C)[Si]1(C(C)C)O[C@@H](c2ccccc2)c2cc(-c3ccc(-c4ccc(Cl)c(Cl)c4)o3)nc(-c3ccccc3)c21 | 0.473 | -0.0194 (inactive) | -0.0918 | -0.133 | 0.233 | 0.308 | 0.0588 | 0.278 | -0.432 | 0.989
C=CCOC(=O)[C@@H]1[C@H]2C(=O)O[C@H](c3ccccc3)[C@H](c3ccccc3)N2[C@H](c2ccc(OCCOC(=O)[C@H]3C[C@H]4C(=O)N5CCC[C@H]5C(=O)N4[C@H]3c3ccc(O)cc3)cc2)[C@@]12C(=O)Nc1ccc(I)cc12 | -1.18 | 0.76 (inactive) | -0.213 | 0.0701 | 0.339 | 1.58 | -0.299 | 1.3 | 1.09 | 1.13
